The nature of test [1]: NCI Yeast Anticancer Drug Screen. Data for the rad50 strain (AID 155).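 Also: 0% = growth of vehicle-only cultures of the same strain.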 The settings on record: S. cerevisiae rad50 strain growth inhibition, stronger effect = higher value. In a few lines:
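Relative growth inhibition (compound vs vehicle) was measured in yeast with a defined repair-gene alteration.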

Test [2] can be described thus: NCI Yeast Anticancer Drug Screen. Data for the mec2-1 strain (AID 157). The settings on record: S. cerevisiae mec2-1 strain, stronger effect = higher value. Put shortly: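 Yeast mec2-1 mutant treated with compound. Readout: growth inhibition vs vehicle controls.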
Test [3] can be described thus: NCI Yeast Anticancer Drug Screen. Data for the sgs1 mgt1 strain (AID 161).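 Also: 0% = growth of cultures given vehicle only.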 The settings on record: S. cerevisiae sgs1 mgt1 strain, stronger effect = higher value. In a few lines: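 Read-out: growth inhibition vs vehicle controls. Cells: mutant yeast strain deficient in DNA damage repair.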
Test [4] is described as follows: NCI Yeast Anticancer Drug Screen. Data for the cln2 rad14 strain (AID 165).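 Also: 0% = growth equal to vehicle treated cultures.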 The settings on record: S. cerevisiae cln2 rad14 strain, stronger effect = higher value. In a few lines: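 cln2 rad14 yeast strain; compound exposure; growth inhibition read vs vehicle controls.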
Test [5] in a line: NCI Yeast Anticancer Drug Screen. Data for the bub3 strain (AID 167). The settings on record: S. cerevisiae bub3 mutant strain, stronger effect = higher value. In a few lines:
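Screening used yeast with an engineered genetic alteration affecting cell cycle control. Compound-exposed cultures were compared with vehicle cultures, and reduced growth was taken as inhibition.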

A short description of test [6]: NCI Yeast Anticancer Drug Screen. Data for the mlh1 rad18 strain (AID 175). The settings on record: S. cerevisiae mlh1 rad18 strain growth inhibition, stronger effect = higher value. Put shortly: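 Yeast w/ defined DNA-repair lesions; compound exposure; growth vs vehicle controls → % inhibition.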
The mark [7] stands for this setting: at 5.0 µM (retest, dose inferred, filed as 0.5).
[8] abbreviates: at 50.0 µM (retest, dose inferred, filed as 5.0).

Each structure is given as a SMILES string. This is part of a sample that, as a whole, favours compounds with a hit. Of some 79,000 tested, about 15% had one in any assay. Unmarked numbers belong to inactive results. Activity calls are given as the source filed them. Rule as the data show it: active = growth inhibition above about 70%; inactive = the rest.

As for `c1ccc(CN2CCc3[nH]c4ccccc4c3C2)cc1`, the growth inhibition was -1% in test [1] (setting [7]); -3% in test [1] (setting [8]); -1.9% in test [1] (at 50.0 µM); -1% in test [2] (setting [7]); -2% in test [2] (setting [8]); 17.1% in test [2] (at 50.0 µM). The growth inhibition in test [3] (setting [7]) was -4%; in test [3] (setting [8]), -1%; in test [3] (at 50.0 µM), 7.8%; in test [4] (setting [7]), -1%; in test [4] (setting [8]), -7%; in test [4] (at 50.0 µM), 33.5%. In addition, the growth inhibition in test [5] (setting [7]) was 1%; in test [5] (setting [8]) it was 6%; in test [5] (at 50.0 µM), -2.45%; in test [6] (setting [7]), -3%; in test [6] (setting [8]) it was -1%; in test [6] (at 50.0 µM) it was 18%.

For the compound `OCC(O)C(O)C(O)C(O)C(O)C(/C=N/Nc1ccccc1)=N/Nc1ccccc1` (stereo not given), the growth inhibition is -1% in test [1] (setting [7]); 81% (active) in test [1] (setting [8]); 55.2% in test [1] (at 50.0 µM); -2% in test [2] (setting [7]); 95% (active) in test [2] (setting [8]); 29.2% in test [2] (at 50.0 µM). Also, the growth inhibition was 0% in test [3] (setting [7]); 50% in test [3] (setting [8]); 35.2% in test [3] (at 50.0 µM); 0% in test [4] (setting [7]); 71% (active) in test [4] (setting [8]); 31.1% in test [4] (at 50.0 µM). In addition, the growth inhibition in test [5] (setting [7]) is 18%; in test [5] (setting [8]), 95% (active); in test [5] (at 50.0 µM), 56%; in test [6] (setting [7]), 8%; in test [6] (setting [8]), 92% (active); in test [6] (at 50.0 µM) it was 66.1%.

For `CCOc1ccc2c(c1)nc1ccccc1[n+]2CC`, the growth inhibition in test [1] (setting [7]) was 2%; in test [1] (setting [8]), 22%; in test [1] (at 50.0 µM) it was 20.3%; in test [2] (setting [7]) it was 7%; in test [2] (setting [8]) it was 33%; in test [2] (at 50.0 µM), 48.6%. Moreover, the growth inhibition was 2% in test [3] (setting [7]); 27% in test [3] (setting [8]); 41.4% in test [3] (at 50.0 µM); 2% in test [4] (setting [7]); 9% in test [4] (setting [8]); 56.4% in test [4] (at 50.0 µM). The growth inhibition in test [5] (setting [7]) is 6%; in test [5] (setting [8]) it was 36%; in test [5] (at 50.0 µM), 24.3%; in test [6] (setting [7]) it was -4%; in test [6] (setting [8]), 20%; in test [6] (at 50.0 µM), 44.2%.

`CCCCCCC(=O)CC(SCCN)c1ccccc1Cl` (stereo not given): the growth inhibition in test [1] (setting [7]) was 9%; in test [1] (setting [8]), 52%; in test [1] (at 50.0 µM), 99.2% (active); in test [2] (setting [7]) it was -5%; in test [2] (setting [8]), 56%; in test [2] (at 50.0 µM), 99.4% (active). The growth inhibition is -12% in test [3] (setting [7]); 48% in test [3] (setting [8]); 99.2% (active) in test [3] (at 50.0 µM); 12% in test [4] (setting [7]); 99% (active) in test [4] (setting [8]); 98.3% (active) in test [4] (at 50.0 µM). Also, the growth inhibition in test [5] (setting [7]) is -5%; in test [5] (setting [8]), 99% (active); in test [5] (at 50.0 µM) it was 98.9% (active); in test [6] (setting [7]), 1%; in test [6] (setting [8]), 55%; in test [6] (at 50.0 µM), 98.8% (active).

In the case of `C=C1CC(Cn2ccc(=O)[nH]c2=O)(c2ccc(Cl)cc2)OC1=O` (stereo not given), the growth inhibition was 11% in test [1] (setting [7]); 64% in test [1] (setting [8]); 47.9% in test [1] (at 50.0 µM); -4% in test [2] (setting [7]); 85% (active) in test [2] (setting [8]); 49.8% in test [2] (at 50.0 µM). Besides, the growth inhibition in test [3] (setting [7]) is -22%; in test [3] (setting [8]), 80% (active); in test [3] (at 50.0 µM) it was 70% (active); in test [4] (setting [7]) it was 27%; in test [4] (setting [8]) it was 35%; in test [4] (at 50.0 µM) it was 39.5%. Further, the growth inhibition was 6% in test [5] (setting [7]); 87% (active) in test [5] (setting [8]); 65.8% in test [5] (at 50.0 µM); 19% in test [6] (setting [7]); 81% (active) in test [6] (setting [8]); 74.1% (active) in test [6] (at 50.0 µM).

As to `CC(C)(CN1CCCCC1)C(=O)CC(SCCS(=O)(=O)O)c1ccc(Cl)cc1` (stereo not given), the growth inhibition in test [1] (setting [7]) was 16%; in test [1] (setting [8]), 88% (active); in test [1] (at 50.0 µM) it was 19.2%; in test [2] (setting [7]), -4%; in test [2] (setting [8]), 91% (active); in test [2] (at 50.0 µM), 3.7%. The growth inhibition is -9% in test [3] (setting [7]); 85% (active) in test [3] (setting [8]); 39.1% in test [3] (at 50.0 µM); -1% in test [4] (setting [7]); 91% (active) in test [4] (setting [8]); 55.7% in test [4] (at 50.0 µM). Moreover, the growth inhibition in test [5] (setting [7]) is -13%; in test [5] (setting [8]) it was 97% (active); in test [5] (at 50.0 µM) it was 25.6%; in test [6] (setting [7]) it was 1%; in test [6] (setting [8]), 89% (active); in test [6] (at 50.0 µM) it was 11.1%.

Turning to `C1CSCCCSCCCSCCCSCCCSC1`, the growth inhibition is 17% in test [1] (setting [7]); 24% in test [1] (setting [8]); 31.2% in test [1] (at 50.0 µM); 8% in test [2] (setting [7]); 17% in test [2] (setting [8]); 21.4% in test [2] (at 50.0 µM). The growth inhibition is 7% in test [3] (setting [7]); 20% in test [3] (setting [8]); 27.5% in test [3] (at 50.0 µM); 9% in test [4] (setting [7]); 22% in test [4] (setting [8]); 47.4% in test [4] (at 50.0 µM). For the same compound, the growth inhibition in test [5] (setting [7]) was 22%; in test [5] (setting [8]), 28%; in test [5] (at 50.0 µM), 25.1%; in test [6] (setting [7]) it was 15%; in test [6] (setting [8]) it was 36%; in test [6] (at 50.0 µM), -10.8%.

On to `O=Nc1cc(-c2ccccc2)c2ccccc2c1O`, for which the growth inhibition is 14% in test [1] (setting [7]); 86% (active) in test [1] (setting [8]); -2.65% in test [1] (at 50.0 µM); 14% in test [2] (setting [7]); 96% (active) in test [2] (setting [8]); 31.9% in test [2] (at 50.0 µM). In addition, the growth inhibition in test [3] (setting [7]) was 6%; in test [3] (setting [8]), 93% (active); in test [3] (at 50.0 µM), -10.4%; in test [4] (setting [7]) it was 15%; in test [4] (setting [8]) it was 97% (active); in test [4] (at 50.0 µM) it was 97.5% (active). The growth inhibition was 22% in test [5] (setting [7]); 95% (active) in test [5] (setting [8]); 97.4% (active) in test [5] (at 50.0 µM); 23% in test [6] (setting [7]); 96% (active) in test [6] (setting [8]); 2.45% in test [6] (at 50.0 µM).

Consider `O=C(O/N=C1/CCC/C1=C\c1ccccc1)c1ccccc1`, for which the growth inhibition is 33% in test [1] (setting [7]); 97% (active) in test [1] (setting [8]); 96.5% (active) in test [1] (at 50.0 µM); 46% in test [2] (setting [7]); 99% (active) in test [2] (setting [8]); 98.2% (active) in test [2] (at 50.0 µM). Moreover, the growth inhibition in test [3] (setting [7]) is 78% (active); in test [3] (setting [8]), 99% (active); in test [3] (at 50.0 µM), 98.8% (active); in test [4] (setting [7]), 25%; in test [4] (setting [8]) it was 98% (active); in test [4] (at 50.0 µM), 97% (active). The growth inhibition in test [5] (setting [7]) is 15%; in test [5] (setting [8]), 99% (active); in test [5] (at 50.0 µM), 96.3% (active); in test [6] (setting [7]) it was 57%; in test [6] (setting [8]), 98% (active); in test [6] (at 50.0 µM), 98.3% (active).

For `CCCCCC(CCCCC)C(=O)O`, the growth inhibition was 0% in test [1] (setting [7]); 63% in test [1] (setting [8]); 78.6% (active) in test [1] (at 50.0 µM); -7% in test [2] (setting [7]); 52% in test [2] (setting [8]); 70.2% (active) in test [2] (at 50.0 µM). The growth inhibition in test [3] (setting [7]) is -20%; in test [3] (setting [8]) it was 48%; in test [3] (at 50.0 µM), 72% (active); in test [4] (setting [7]) it was -11%; in test [4] (setting [8]) it was 50%; in test [4] (at 50.0 µM), 78% (active). The growth inhibition is -5% in test [5] (setting [7]); 29% in test [5] (setting [8]); 66.2% in test [5] (at 50.0 µM); -1% in test [6] (setting [7]); 60% in test [6] (setting [8]); 79.5% (active) in test [6] (at 50.0 µM).

Values taken from PubChem BioAssay (NCI).
